# Reference: the supplement of paper PMC3334620
# Over roughly 33,000 sequences, “E-score (-0.5 to 0.5)” has its median near -0.04; the highest 2% begin near 0.36. What follows is part of a selection rich in the highest values, with near analogues and random picks from the rest.
# Target: T1, Hmlalpha2 (UniProt P0CY09)
# T1 sequence: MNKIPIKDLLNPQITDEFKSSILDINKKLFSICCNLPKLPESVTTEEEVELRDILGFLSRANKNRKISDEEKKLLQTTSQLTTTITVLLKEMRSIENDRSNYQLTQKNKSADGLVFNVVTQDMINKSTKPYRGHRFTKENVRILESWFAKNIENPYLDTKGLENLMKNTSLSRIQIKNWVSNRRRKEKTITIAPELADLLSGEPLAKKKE
# Experiment: PBM E-score (8-mer binding enrichment) (E-score (-0.5 to 0.5)); higher = stronger / more preferred TF binding
# Settings: protein concentration: 200 nM; construct: GST-full length
# Outline: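 Yeast transcription factors carrying a GST tag, as full-length proteins or DNA-binding domains, were produced by PURExpress in vitro transcription/translation. About 100-200 nM protein was applied to universal all-10-mer Agilent arrays, double-stranded by primer extension on fresh or once-stripped slides. Bound protein was detected with fluorescent anti-GST, and scans were normalised with masliner. The Universal PBM Analysis Suite gave each ungapped eight-base word, pooled with its reverse complement, an E-score, a modified Wilcoxon-Mann-Whitney statistic.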
row,Sequence,PBM E-score
1,TCAAGTAA,0.265
2,ACACGGTG,0.392
3,GGCGGTCA,-0.283
4,AACATGAG,0.379
5,CTGGCGAA,-0.103
6,GGAATAGA,-0.0449
7,CGTGTTGC,0.301
8,CTTATGTA,0.409
9,ATGTTAAC,0.448
10,TGCTCTAA,-0.134
11,ATACGTAC,0.242
12,AGCCCTGA,-0.0785
13,ACTACCGA,-0.12
14,CGTAATAG,0.246
15,ATACGGCA,0.103
16,GGCCATGA,-0.217
17,CACACGAA,0.233
18,GTGTAGAA,0.445
19,AAGCGTCT,-0.232
20,ACCCTTGC,-0.209
21,AATCGGGG,-0.203
22,AGCGTTAA,0.0425
23,GTGTAGTA,0.323
24,CGAATACG,0.259
25,ACATTTAC,0.348

row,Sequence,PBM E-score
1,TCACACAA,0.23
2,GTAGCGGA,-0.0459
3,ACACGACT,0.391
4,GTGATGTA,0.382
5,CTTCAAAC,-0.0259
6,GATGGTCC,-0.0351
7,ACGCGTTA,0.342
8,ACTTAACA,0.388
9,AACATGCA,0.417
10,AACACGAG,0.377
11,ACCGGTCT,-0.25
12,CTTGCCTA,-0.112
13,CCCAATCA,-0.113
14,GATTTACA,0.429
15,AATAACAG,0.307
16,GGGCGTAA,0.0836
17,AATACGTG,0.383
18,AGTTACAC,0.426
19,ACTTACAC,0.378
20,CACTAGGA,-0.225
21,ACCAGAGA,-0.144
22,ACCCTAAA,-0.212
23,GGATTAGA,-0.216
24,CACATGAC,0.267
25,AAATACAG,0.172

row,Sequence,PBM E-score
1,CAGCTGTA,-0.117
2,TAACATCA,0.338
3,ACATGGTC,0.308
4,CGTACCTA,-0.0874
5,ATATTACG,0.352
6,CTACGTAA,0.318
7,GCAAGCGA,0.0703
8,AGGAGTGG,-0.145
9,GACACGGC,0.223
10,GAATACGC,0.357
11,CATCGGTA,-0.217
12,CCACGGTA,-0.0423
13,TCAATACA,0.372
14,CGTAATAC,0.378
15,ACGTGTTG,0.415
16,GTCGCCAC,-0.316
17,AATATGTC,0.167
18,CCACGATC,0.172
19,GACATGCC,0.212
20,AGACACAT,0.128
21,AGCGGTTC,-0.0786
22,AAACGGTG,0.0442
23,ACATGCGC,0.308
24,GAGCTCCC,-0.322
25,GGCGTGTA,0.464

row,Sequence,PBM E-score
1,GATGTAAC,0.215
2,ACATGGGC,0.342
3,GCGCCAAC,-0.0446
4,CGTTTAGA,-0.00881
5,GCTCAGAA,-0.0102
6,AAGTTCCC,-0.296
7,CGGACGGA,-0.198
8,AGAAAGCG,-0.00586
9,CTAAAAAC,0.0815
10,CATCAACA,0.297
11,TATCTACA,0.371
12,CCACATGG,-0.0738
13,GGGTAACA,0.17
14,CACGTTGG,0.109
15,ATGTATAC,0.435
16,CTACAAAA,0.0813
17,CCCCCCGG,-0.366
18,GATTACCA,0.087
19,GCTACATA,0.255
20,GTGGCTGA,-0.248
21,ACGATGTG,0.19
22,GTCGCGGA,-0.252
23,AATACAGG,0.2
24,AGGGGAGG,-0.299
25,ACTGTTAG,-0.13

row,Sequence,PBM E-score
1,CCGTTTAC,0.259
2,ACTATGTG,0.108
3,CGAATACC,-0.0493
4,CGCGTATC,0.219
5,ACATGCGG,0.289
6,CACACGAC,0.223
7,TGAATACA,0.397
8,CAGTAATG,0.167
9,AGTTACAG,0.0744
10,ATTACACC,0.382
11,CGTACACA,0.347
12,CACGTTAA,0.376
13,AGAGGCCT,-0.263
14,GAGTTCGC,-0.169
15,AAGTGTAT,0.194
16,GTTGTGCA,-0.00044
17,GATGTAGA,0.314
18,CCACGACG,-0.097
19,CCACCAGG,-0.268
20,AATGTGTG,0.0802
21,ATATATAC,0.345
22,AGCTGGAC,-0.0393
23,CATGTGTA,0.427
24,GATTAACA,0.413
25,ATGGTAGA,0.079

row,Sequence,PBM E-score
1,GCCGTGCA,0.0721
2,AGTAACTA,0.213
3,CGCTCTTA,0.0692
4,ATACACAC,0.429
5,GATGTCGA,0.126
6,CAAGTCTG,-0.00344
7,CATCTACA,0.338
8,GTATTAGA,0.289
9,GGTAAACA,0.333
10,GCATGTAC,0.408
11,ATGGAGAG,-0.115
12,GAGATTCC,-0.218
13,TATGTAGA,0.424
14,ACTTGGAA,-0.144
15,ATATACAC,0.422
16,ATCTGCCA,-0.149
17,ATCGTGTG,0.313
18,AGTTAACG,0.248
19,AGATAGAA,-0.166
20,ACAGCCGG,-0.073
21,CAGGGGCG,-0.0915
22,GCTTAAGC,0.187
23,AAGATACC,-0.0459
24,CCCTACAC,0.247
25,ATTTTACC,0.188

row,Sequence,PBM E-score
1,GTTGCGAA,0.0227
2,GGATAGGA,-0.212
3,CTCTACAC,0.368
4,TGCTGTAA,0.17
5,CACACGGG,0.218
6,ACACGGAT,0.36
7,CCGCGTAG,0.294
8,AGTCGGGA,-0.192
9,CCAATGCG,-0.181
10,ACGTTAAC,0.281
11,ATGCTAAT,0.167
12,CTCTGTAA,0.195
13,CCTGTTAC,0.176
14,AGGCTGCC,-0.401
15,AATATTAT,0.189
16,GACCCAGA,-0.168
17,ATGTTATC,0.401
18,GCGCGTGA,0.134
19,ATATACAT,0.435
20,GCACGATA,0.154
21,GTTTAACA,0.41
22,ATACAACA,0.355
23,ATGCCTAC,-0.224
24,GTATACAC,0.416
25,CCCAAGCG,-0.19

row,Sequence,PBM E-score
1,GCATAACA,0.307
2,GCGTAAAA,0.4
3,GCTAAGGA,-0.195
4,AATTCTTG,0.12
5,GAATGTAC,0.16
6,CAAAGGTC,-0.233
7,TGTTACAA,0.31
8,GCAGTGTA,0.292
9,ACACATAG,0.282
10,ACCACGGG,-0.213
11,CTGTTCTA,0.102
12,ATGTTAAT,0.447
13,GTGGCCCA,-0.191
14,GAATGCTC,-0.225
15,ATCAACAC,0.399
16,AATAACAC,0.396
17,CCGTGTAC,0.422
18,ACCTTGGC,-0.242
19,TGTACAAA,0.422
20,GTGTGAGA,0.0378
21,ATTACATC,0.445
22,GTGTTATA,0.444
23,GAGGTTAC,0.0883
24,TCGTGTCA,0.395
25,AGATTCTA,0.0504

row,Sequence,PBM E-score
1,GACATGTC,0.327
2,ATGAGGTA,0.136
3,GGTACACA,0.246
4,CACCAGTA,-0.0753
5,AACACAAC,0.409
6,GTTTCAGA,-0.0374
7,AATGTAAT,0.461
8,CTGTTATA,0.29
9,GTGTGTCA,0.307
10,CAGTACAG,0.0351
11,ATGTAACC,0.304
12,TCATGCCA,0.0681
13,ATTGATGG,0.08
14,ACCTGAGG,-0.266
15,ATTTACAC,0.479
16,CGTACACG,0.354
17,AGTCGCGA,-0.0755
18,CATACGCG,0.177
19,CCATTACG,0.13
20,ATTCACCA,0.0468
21,TACAGGTA,0.135
22,CCTTTACA,0.448
23,TACATGGA,0.429
24,ACGTTAGA,0.146
